From the supplement of paper PMC6555819

What was measured:
Experiment in all cases: PBM binding z-score (relative to random genomic background probes); higher = stronger binding; sequences stand for … in GC…GCGATTGACAGCGTAGAATGAAGG
[1] = system: FXR:RXRa (NR concentration 270 nM, RXRa partner concentration 90 nM)
Summary of the method: (§1)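 Probes were double-stranded and carried 34-nt variable regions with direct-repeat seeds, single-nucleotide variants, half-site ablations and random human genomic background sequences, printed on custom Agilent 4×180K protein-binding microarrays. Arrays were incubated 1 h with ligand-free nuclear receptor dimers in PBS pH 7.4, 2% milk, 0.02% Triton X-100, 1 mM DTT, 0.2 mg/mL BSA and 0.4 mg/ml salmon testes DNA. Antibodies against each partner (one per run) detected binding, and scanned fluorescence was regression-normalized. Binding z-scores use the random background probes as reference.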

[2] = system: LXRa:RXRa (NR concentration 270 nM, RXRa partner concentration 90 nM)
Summary of the method: as §1

[3] = system: LXRa homodimer (NR concentration 270 nM)
Summary of the method: as §1

[4] = system: LXRb:RXRa (NR concentration 270 nM, RXRa partner concentration 90 nM)
Summary of the method: as §1

[5] = system: LXRb homodimer (NR concentration 270 nM)
Summary of the method: as §1

[6] = system: PPARa:RXRa (NR concentration 270 nM, RXRa partner concentration 90 nM)
Summary of the method: as §1

[7] = system: PPARg:RXRa (NR concentration 180 nM, RXRa partner concentration 90 nM)
Summary of the method: as §1

[8] = system: PPARg:RXRa 270nM:90nM, anti-RXR (NR concentration 270 nM, RXRa partner concentration 90 nM)
Summary of the method: as §1

[9] = system: PPARg:RXRa 30nM:10nM, anti-RXR (NR concentration 30 nM, RXRa partner concentration 10 nM)
Summary of the method: as §1

[10] = system: PPARg:RXRa 90nM:30nM, anti-RXR (NR concentration 90 nM, RXRa partner concentration 30 nM)
Summary of the method: as §1

[11] = system: PPARg:RXRa DBDmut IVT, anti-RXR (DBD mutation: RXRa K156A/R161A, NR concentration 270 nM, RXRa partner concentration 90 nM)
Summary of the method: as §1

[12] = system: PPARg:RXRa IVT, anti-PPARg (NR concentration 270 nM, RXRa partner concentration 90 nM)
Summary of the method: as §1

[13] = system: PPARg DBDmut:RXRa IVT, anti-PPARg (DBD mutation: PPARg1 K132A/R137A, NR concentration 270 nM, RXRa partner concentration 90 nM)
Summary of the method: as §1

[14] = system: PPARg DBDmut IVT, anti-PPARg (DBD mutation: PPARg1 K132A/R137A, NR concentration 270 nM)
Summary of the method: as §1

[15] = system: PPARg homodimer (NR concentration 180 nM)
Summary of the method: as §1

[16] = system: PXR:RXRa (NR concentration 270 nM, RXRa partner concentration 90 nM)
Summary of the method: as §1

[17] = system: PXR homodimer (NR concentration 270 nM)
Summary of the method: as §1

[18] = system: RARa:RXR (NR concentration 270 nM, RXRa partner concentration 90 nM)
Summary of the method: as §1

[19] = system: RARa homodimer (NR concentration 270 nM)
Summary of the method: as §1

[20] = system: RARb:RXRa (NR concentration 270 nM, RXRa partner concentration 90 nM)
Summary of the method: as §1

Row | Sequence | PBM binding z-score [1] | PBM binding z-score [2] | PBM binding z-score [3] | PBM binding z-score [4] | PBM binding z-score [5] | PBM binding z-score [6] | PBM binding z-score [7] | PBM binding z-score [8] | PBM binding z-score [9] | PBM binding z-score [10] | PBM binding z-score [11] | PBM binding z-score [12] | PBM binding z-score [13] | PBM binding z-score [14] | PBM binding z-score [15] | PBM binding z-score [16] | PBM binding z-score [17] | PBM binding z-score [18] | PBM binding z-score [19] | PBM binding z-score [20]
1 | TCTAGTTGGTCGCGGAGGTCACACACGACGGGTA | 2.99 | 3.17 | 2.21 | 2.94 | 0.671 | 3.61 | 2.02 | 3.04 | 2.94 | 2.83 | 1.54 | 2.37 | 0.402 | 0.328 | 2.9 | 4.16 | 1.42 | 4.39 | 1.29 | 3.38
2 | CCGACTGGGGCAAAGGTTACCATGCTCAGTACGA | 1.68 | 1.51 | -0.384 | 1.97 | -0.983 | 5.76 | 11 | 9.85 | 11.5 | 11.4 | 4.91 | 6.34 | 0.168 | -0.503 | 1.36 | 2.28 | -0.702 | 4.09 | -0.847 | 2.63
3 | CGTCCAAGGTCACCAGGTCAGTGAAAGCGACGTG | 7.52 | 5.47 | 1.42 | 4.08 | 0.282 | 6.01 | 7.61 | 6.88 | 3.48 | 5.87 | 4.53 | 5.56 | 0.432 | -0.2 | 5.06 | 5.13 | 1.21 | 6.39 | 2.58 | 5.42
4 | ATCGAAATGTCGTGAGGTGAGTATACAGAAAGGC | 0.101 | -0.0819 | -0.191 | -0.0754 | -0.00242 | -0.0374 | 0.546 | -0.0357 | -0.12 | 0.0916 | -0.876 | 0.356 | 1.2 | 0.426 | -0.35 | -0.158 | -0.418 | 0.27 | -0.172 | 0.61
5 | CCGACTGGGGCAACGGTTACCATACTCAGTACGA | -0.245 | -0.501 | -0.164 | -0.317 | -1.33 | 1.25 | 3.08 | 4.07 | 2.04 | 3.93 | 3.8 | 3.87 | -0.196 | -0.486 | 0.34 | -0.591 | -0.155 | -0.576 | -0.579 | 0.784
6 | CGAACTAGGTCAACGACAGTGAATCTCCGCACGC | 3.59 | 2.08 | 0.0952 | 1.47 | -0.0209 | 4.54 | 7.37 | 6.13 | 3.91 | 5.64 | 7.66 | 7.96 | 4.33 | 5.05 | 2.87 | 0.983 | -0.0485 | 1.99 | -0.0648 | 3.83
7 | GCTCGGAGGACAAGGTCACAGCTTTGTCCGTAGA | 4.17 | 3.99 | 0.175 | 3.17 | 0.142 | 4.56 | 3.68 | 4.17 | 1.12 | 2.98 | 0.831 | 3.16 | 0.822 | -0.625 | 2.33 | 3.9 | 0.00215 | 4.35 | 0.243 | 4.21
